# Experimental data from PMC5540273 (PLoS ONE, 2017).
# Where two headings read alike, the source gives them in different places.
# Assays:
# [1] = system: JAK1(JH2domain-pseudokinase); conditions: concentration: 1 μM, replicates: in singlicate; n = 1
# [2] = system: JAK2(JH1domain-catalytic); conditions: concentration: 1 μM, replicates: in singlicate; n = 1
# [3] = system: JAK3(JH1domain-catalytic); conditions: concentration: 1 μM, replicates: in singlicate; n = 1
# JNK1 = system: T1, JNK1; conditions: concentration: 1 μM, replicates: in singlicate; n = 1
# T1 construct: gene MAPK8
# JNK2 = system: T2, JNK2; conditions: concentration: 1 μM, replicates: in singlicate; n = 1
# T2 construct: gene MAPK9
# JNK3 = system: T3, JNK3; conditions: concentration: 1 μM, replicates: in singlicate; n = 1
# T3 construct: gene MAPK10
# KIT-autoinhibited = conditions: concentration: 1 μM, replicates: in singlicate; n = 1
# KIT = conditions: concentration: 1 μM, replicates: in singlicate; n = 1
# LATS1 = conditions: n = 1
# LATS2 = conditions: concentration: 1 μM, replicates: in singlicate; n = 1
# [4] = concentration: 1 μM, replicates: in singlicate
# 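Note: KINOMEscan kinase panel screen.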
SMILES,%Inh [1],%Inh [2],%Inh [3],%Inh (JNK1),%Inh (JNK2),%Inh (JNK3),%Inh (KIT-autoinhibited),%Inh (KIT),%Inh (LATS1; [4]),%Inh (LATS2),%Inh (LATS1; 1 µM)
O=C(Nc1n[nH]c2cc(-c3ccoc3)ccc12)C1CC1 [SB-738481],29%,18%,0%,8%,0%,6%,8%,77%,0%,3%,
COc1cccc(C2=C(Nc3ccc(Cl)c(C(=O)O)c3)C(=O)NC2=O)c1 [SB-390769],0%,100%,81%,52%,64%,45%,0%,6%,18%,100%,
Cc1ccc(F)c(C(=O)Nc2cccc(-c3nn4ccccc4c3-c3ccnc(Nc4cccc(F)c4)n3)c2)c1F [GSK361061],0%,8%,0%,29%,38%,25%,2%,99.4%,1%,23%,
CCn1c(-c2nonc2N)nc2c(C#CC(C)(C)O)ncc(OCCCCN)c21.O=C(O)C(F)(F)F.O=C(O)C(F)(F)F [GSK507274],0%,60%,0%,25%,10%,11%,0%,17%,,89%,0%
Cc1ccc(C(=O)N2CC[C@@H](O)C2)cc1-n1c(C)cc(OCc2ccc(F)cc2F)c(Br)c1=O,48%,0%,1%,14%,0%,0%,0%,87%,0%,0%,
Cc1cccc(Nc2nc(N[C@H]3CCNC3)ncc2C(N)=O)c1.Cl [GSK2197149],88%,58%,3%,67%,29%,34%,0%,94.9%,0%,0%,
NCCCC(NC(=O)c1cc(Br)c(-c2ccnc3[nH]ccc23)s1)c1ccccc1.O=C(O)C(F)(F)F.O=C(O)C(F)(F)F (stereo not shown) [GSK1287544],0%,91.3%,87%,36%,22%,19%,0%,22%,66%,89%,
COc1cc(Nc2ncc3c(C)nc(-c4cc5ccccc5[nH]4)n3n2)cc(OC)c1OC [GW869516],98.5%,54%,11%,11%,0%,0%,22%,72%,0%,0%,
COc1cccc(NC(=O)NC2CCN(c3ccnc(Nc4cc(OC)c(OC)c(OC)c4)n3)C2)c1 (stereo not shown) [GSK1379763],29%,88%,0%,28%,27%,39%,17%,98.5%,0%,13%,
COCCOCCOc1cc2ncc3c4ccc(C#N)cc4[nH]c3c2cc1OC,68%,11%,84%,5%,0%,0%,61%,73%,2%,10%,
Cc1ccc(C(=O)Nc2ccc(Nc3ccnc4cc(-c5nccs5)ccc34)cc2O)cc1.Cl [GW494702],0%,25%,0%,18%,3%,9%,0%,73%,0%,0%,
Nc1ncc(-c2cccnc2)c2scc(-c3ccc4c(c3)CCN4C(=O)Cc3ccccc3)c12 [GSK683281],1%,14%,0%,22%,37%,9%,7%,98.5%,0%,19%,
O=C(Nc1cccc(-c2nn3ccccc3c2-c2ccnc(Nc3cccc(F)c3)n2)c1)c1c(F)ccc(F)c1Cl [GSK357952],0%,25%,0%,11%,23%,19%,0%,98.2%,0%,49%,
COc1ccc(Nc2nccc(N3CCC(NC(=O)Nc4cccc(OC)c4)C3)n2)cc1 (stereo not shown) [GSK1379742],0%,26%,0%,14%,13%,0%,31%,49%,0%,0%,
O=C(NC1CCN(c2ccnc(Nc3ccc(F)cc3)n2)C1)c1cc2ccccc2s1 (stereo not shown) [GSK1379716],0%,0%,0%,24%,29%,13%,0%,21%,7%,0%,
Cc1occc1-c1ncc(OC[C@@H](N)Cc2c[nH]c3ccccc23)cc1-c1ccc2[nH]nc(C)c2c1.O=C(O)C(F)(F)F [GSK682037],0%,5%,0%,24%,55%,12%,0%,21%,93.9%,94.8%,

SMILES,%Inh [1],%Inh [2],%Inh [3],%Inh (JNK1),%Inh (JNK2),%Inh (JNK3),%Inh (KIT-autoinhibited),%Inh (KIT),%Inh (LATS1; [4]),%Inh (LATS2),%Inh (LATS1; 1 µM)
CCCCc1nn2ncccc2c1-c1ccnc(Nc2ccc(N3CCN(C)CC3)cc2)n1 [GW684941],4%,87%,27%,95.1%,98.9%,97.6%,97%,100%,0%,0%,
COc1cccc(-c2ccc3c(NC(=O)C4CC4)n[nH]c3n2)c1 [SB-710903],0%,17%,0%,29%,14%,5%,0%,15%,9%,10%,
C[C@@H](Oc1cc(-n2cnc3cc(-c4ccnc(NCCS(C)(=O)=O)c4)ccc32)sc1C(N)=O)c1ccccc1Cl [GSK907232],0%,50%,66%,0%,10%,1%,0%,80%,0%,0%,
Cc1ccc(C)c(NC(=O)NC2CCN(c3ccnc(Nc4ccc(F)cc4)n3)C2)c1 (stereo not shown) [GSK1379720],0%,0%,0%,45%,10%,0%,0%,14%,12%,0%,
CC(=O)N1CCN(c2ccc(Nc3nccc(-c4sc(C(C)C)nc4-c4cccc(NS(=O)(=O)c5cccc(Cl)c5)c4)n3)cn2)CC1 [GSK1660437],0%,40%,82%,13%,16%,11%,0%,96.1%,0%,0%,
Nc1n[nH]c2cnc(-c3ccccc3)cc12 [SB-642124],0%,75%,91%,13%,0%,6%,12%,0%,0%,2%,
COC(=O)Nc1nc2cc(Oc3ccc(NC(=O)Nc4cc(C(F)(F)F)ccc4F)cn3)ccc2[nH]1.Cl.Cl [GW681170],0%,30%,0%,0%,62%,0%,1%,100%,0%,8%,
c1ccc(Oc2ccc(Nc3ccnc4cc(-c5ccc(CNCCN6CCOCC6)o5)ccc34)cc2)nc1 [GW567145],0%,7%,0%,18%,2%,0%,4%,79%,8%,0%,
CSc1cccc2c(-c3ccncn3)c(-c3ccc(F)cc3)nn12 [GW514786],9%,9%,0%,24%,71%,75%,0%,0%,0%,16%,
O=c1[nH]cc(-c2ccc(N3CCOCC3)cc2)c2sc(-c3cn[nH]c3)cc12 [GSK2276055],77%,100%,39%,24%,14%,10%,22%,76%,0%,62%,
c1ccc(-c2cnc3nccnn23)cc1 [AH20685],0%,0%,0%,54%,20%,4%,0%,5%,0%,0%,
CN(c1ccc(NC(=O)Nc2cc(C(F)(F)F)ccc2F)cc1)c1ccnc(Nc2ccc(S(N)(=O)=O)cc2)n1 [GW809893],16%,94.7%,51%,8%,51%,0%,16%,99.5%,0%,0%,
CC(C)c1nc(-c2cccc(NS(=O)(=O)c3c(F)cccc3F)c2F)c(-c2ccnc(Nc3ccc(N4CCOCC4)nc3)n2)s1 [GSK2008607],0%,91.2%,99.6%,3%,40%,15%,0%,99.9%,0%,11%,
O=C(O)C(F)(F)F.O=C(O)C(F)(F)F.O=c1[nH]ccc2nc(N[C@@H]3CCCNC3)nc(Nc3ccc(S(=O)(=O)N4CCOCC4)cc3)c12 [GSK2177277],82%,98.7%,99.3%,99.4%,93.4%,98.6%,70%,99.8%,92.6%,96.9%,
Cc1ccc(S(=O)(=O)Nc2ccc(Nc3nccc(Nc4cccc5[nH]ncc45)n3)cc2)cc1 [GSK581271],16%,68%,3%,44%,27%,29%,0%,85%,0%,0%,
